Laboratory results as given in PubChem BioAssay (NCI).
The panel holds about 83,000 compounds, 20% with a hit somewhere; the sample as a whole holds those more often.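 A percent growth of 40 corresponds to 60% growth inhibition; 0 means no net growth; -100 means all cells died. Active threshold: below 10.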 Values without a mark were called inactive. Active and inactive are the calls of the source.

How the values were obtained:
Assay in all cases: NCI-60 one-dose screen, 48 h (100 = growth as untreated, 0 = no growth, -100 = all killed)
Conditions in all cases: 10 µM unless noted
NCI-H23 lung = test system: NCI-H23 lung
NCI-H226 lung = test system: NCI-H226 lung
NCI-H322M lung = test system: NCI-H322M lung
HOP-62 NSCLC = test system: HOP-62 NSCLC
NCI-H460 lung = test system: NCI-H460 lung
HOP-92 NSCLC = test system: HOP-92 NSCLC
NCI-H522 lung = test system: NCI-H522 lung
A549/ATCC NSCLC = test system: A549/ATCC NSCLC
786-0 renal = test system: 786-0 renal
COLO 205 colon = test system: COLO 205 colon
DU-145 prostate = test system: DU-145 prostate
K-562 leukemia = test system: K-562 leukemia
MALME-3M melanoma = test system: MALME-3M melanoma
MDA-MB-231 breast = test system: MDA-MB-231 breast
RXF 393 renal = test system: RXF 393 renal
SF-268 CNS = test system: SF-268 CNS
SF-295 CNS = test system: SF-295 CNS
SF-539 CNS = test system: SF-539 CNS
UACC-257 melanoma = test system: UACC-257 melanoma
M14 melanoma = test system: M14 melanoma

SMILES | growth (NCI-H23 lung) [%] | growth (NCI-H226 lung) | growth (NCI-H322M lung) [%] | growth (HOP-62 NSCLC) | growth (NCI-H460 lung) | growth (HOP-92 NSCLC) | growth (NCI-H522 lung) | growth (A549/ATCC NSCLC) | growth (786-0 renal) | growth (COLO 205 colon) | growth (DU-145 prostate) | growth (K-562 leukemia) | growth (MALME-3M melanoma) [%] | growth (MDA-MB-231 breast) | growth (RXF 393 renal) | growth (SF-268 CNS) [%] | growth (SF-295 CNS) | growth (SF-539 CNS) | growth (UACC-257 melanoma) [%] | growth (M14 melanoma)
CCCCNC(c1ccc(Cl)cc1)C(O)c1ccc(Cl)cc1 (stereo not given) | 38.5 | 65.7% | 51.4 | 40.6% | 7.67% (active) | -5.31% (active) | 35.2% | 63.5% | 50% | -71.4% (active) | 37.2% | 0.937% (active) | 39.7 | 5.73% (active) | 58.4% | 55.9 | 41.3% | 68.3% | 86 | 25.7%
Cc1ccccc1NC(=NCCCN1CC1)Nc1ccccc1C | 97.7 | 83.1% | 97.6 | 119% | 81.7% | 77.2% | 84.9% | 86.4% | 100% | 102% | 90.1% | 94% | 105 | 64.4% | 85.3% | 86.5 | 103% | 109% | 103 | 91.3%
COC(=O)[C@@H](C)C[C@H](Cc1ccccc1)NC(=O)c1nc([C@@H](C[C@H](C(C)C)N(C)C(=O)[C@@H](NC(=O)[C@H]2C[C@H](O)CCN2C)C(C)C)OC(C)=O)sc1C(C)C | 23.8 | -35.5% (active) | 26.5 | 1.87% (active) | 2.31% (active) | 25% | -21.9% (active) | 10.7% | 3.94% (active) | -65.9% (active) | -4.78% (active) | 5.9% (active) | 28.4 | 3.71% (active) | 18.9% | 13.8 | -16.8% (active) | -36.9% (active) | 66.1 | -22.4% (active)
CCOC(=O)[C@@H](C)C[C@H](Cc1ccccc1)NC(=O)c1csc([C@@H](C[C@H](C(C)C)N(C)C(=O)[C@@H](NC(=O)[C@H]2C[C@H](O)CCN2C)C(C)C)OC(C)=O)n1 | 30.7 | -29.5% (active) | 43.3 | 10.7% | 5.02% (active) | 26.3% | -39% (active) | 13.5% | 11.2% | -61.4% (active) | 0.421% (active) | 6.81% (active) | 35.1 | 14.5% | 42.1% | 24.6 | -6.17% (active) | -18.5% (active) | 58.5 | -13% (active)
C#C[C@]1(OC(=O)CCCCCC)CC[C@H]2[C@@H]3CCC4=CC(=O)CC[C@@H]4[C@H]3CC[C@@]21C | 19 | 54.8% | 49.5 | 35.5% | 21.2% | 58.6% | 20.5% | 46.1% | 56.5% | 29.3% | 72.1% | 20.7% | 77.1 | 59.7% | 58.8% | 50.7 | 32.2% | 47.9% | 55 | 25.6%
CC(=O)c1ccc(C(=O)NCC2CCC3(CC2)OOC2(CCCCC2)OO3)cc1 | 22.8 | 85.8% | 89.8 | 16.4% | 88.1% | -31.4% (active) | 60.8% | 23.5% | -70.5% (active) | 97.1% | 32.8% | 56.2% | 74 | 70.9% | 84.7% | 87.9 | 94.9% | 66.6% | 84.7 | 90.2%
C[S+]1C=Cc2ccccc2C1c1ccc(Cl)cc1 (stereo not given) | 83.7 | 85.1% | 99.5 | 126% | 99.6% | -54.5% (active) | 18.9% | 78.9% | 111% | 114% | 99.8% | 78.8% | 103 | 103% | 74.8% | 47.1 | 68% | 104% | 92.5 | 83.6%
CC(=O)O[C@H]1C(=O)[C@@]2(C)[C@H]([C@H](OC(=O)c3ccccc3)[C@]3(O)C[C@H](OC(=O)[C@H](OC(=O)OC[C@@H]4COC(C)(C)O4)[C@@H](NC(=O)c4ccccc4)c4ccccc4)C(C)=C1C3(C)C)[C@]1(OC(C)=O)CO[C@@H]1C[C@@H]2O | 19.9 | 60.4% | 14.4 | 19.3% | 3.59% (active) | 64.6% | 1.08% (active) | 11.9% | 19.4% | -28.4% (active) | 6.23% (active) | 13.8% | 28.9 | 2.49% (active) | -9.73% (active) | 32 | -7.77% (active) | -9.82% (active) | 50.1 | -20% (active)
CC(=O)[C@H]1CC[C@H]2[C@@H]3CC[C@H]4C[C@H](N)CC[C@]4(C)[C@H]3CC[C@]12C | 86.7 | 95.7% | 107 | 77.1% | 79.9% | 7.56% (active) | 77.3% | 66.4% | 60.7% | 49.3% | 92.2% | 56% | 82.9 | 72.7% | 66.8% | 92 | 99.6% | 84.6% | 55.2 | 68.3%
C[C@@H]1C[C@@]2(C)[C@@H](CC[C@@H]3[C@@H]2CC[C@]2(C)C(=O)CC[C@@H]32)CC1=O | 104 | 102% | 96.1 | 78.9% | 108% | 71.7% | 91.9% | 82.7% | 93.2% | 99.5% | 108% | 93.1% | 118 | 103% | 49.7% | 102 | 90.7% | 95% | 113 | 96.9%
CC(C)(C)N1CC1C#N (stereo not given) | 99.5 | 103% | 96.3 | 105% | 105% | 105% | 96% | 105% | 98.6% | 98.7% | 105% | 99% | 103 | 96.3% | 107% | 101 | 91.4% | 103% | 105 | 110%
CC[C@H](C)[C@H](NC(=O)[C@H]1CCCCN1C)C(=O)N(C)[C@H](C[C@@H](OC(C)=O)c1nc(C(=O)NC23CC(C(=O)OC)(C2)C3)cs1)C(C)C | 18.4 | 18.3% | 55.7 | 11.8% | 8.77% (active) | -1.71% (active) | -22.3% (active) | 9.09% (active) | 9.6% (active) | -46.8% (active) | -5.33% (active) | 5.87% (active) | 67.3 | 15% | 35.9% | 23.2 | 2.38% (active) | -22% (active) | 46.6 | 4.22% (active)
COC(=O)[C@]12CCC(C)(C)C[C@H]1[C@H]1C(=O)C[C@@H]3[C@@]4(C)C[C@@]5(CC(C)(C)[C@@H]4CC[C@@]3(C)[C@]1(C)CC2)OO[C@@](C)(C(F)(F)F)O5 | 89 | 86.5% | 109 | 100% | 101% | 98.8% | 76.7% | 98% | 97.8% | 134% | 107% | 88.3% | 108 | 94.8% | 95.3% | 93.1 | 95.7% | 101% | 102 | 99.2%
O=c1[nH]cc(N(CCCl)CCCl)c(=O)[nH]1 | 54.2 | 76.5% | 96.6 | 103% | 31.8% | 2.65% (active) | 53.8% | 77.5% | 44.9% | 81% | 52.4% | 83% | 62.5 | 95.2% | 68.6% | 52 | 49.6% | 46.2% | 62 | 73.5%
N#CCCNc1ccccc1 | 110 | 106% | 110 | 116% | 111% | 94.9% | 92.8% | 113% | 120% | 118% | 116% | 98.3% | 120 | 111% | 106% | 97.7 | 101% | 98.1% | 118 | 112%
